CYP2C9 inh: inhibitors of human CYP2C9; P11712; CYP2C9 Supersomes, luciferin-H conversion, luminescence; inhibition, % at 5 µM; 20% of 96,000 active; AID 777;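 active means blocking of liver enzyme CYP2C9 beyond about 50% at 5 µM, limit read from the data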
CYP2C19 activ: increases human CYP2C19 enzyme activity | P33261 | recombinant CYP2C19, luciferin-H EGE luminescence; stronger effect = higher value; 0 = fully inhibited enzyme, 1 = untreated enzyme | activation factor at 5 µM | 96,000 tested, under 10 active;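 active means activation factor of at least 2 at 5 µM in the primary screen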;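 further: 0 = wells with 2.5 mM tranylcypromine and 1 = vehicle-only wells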
Target sequence (P33261 whole entry, looked up): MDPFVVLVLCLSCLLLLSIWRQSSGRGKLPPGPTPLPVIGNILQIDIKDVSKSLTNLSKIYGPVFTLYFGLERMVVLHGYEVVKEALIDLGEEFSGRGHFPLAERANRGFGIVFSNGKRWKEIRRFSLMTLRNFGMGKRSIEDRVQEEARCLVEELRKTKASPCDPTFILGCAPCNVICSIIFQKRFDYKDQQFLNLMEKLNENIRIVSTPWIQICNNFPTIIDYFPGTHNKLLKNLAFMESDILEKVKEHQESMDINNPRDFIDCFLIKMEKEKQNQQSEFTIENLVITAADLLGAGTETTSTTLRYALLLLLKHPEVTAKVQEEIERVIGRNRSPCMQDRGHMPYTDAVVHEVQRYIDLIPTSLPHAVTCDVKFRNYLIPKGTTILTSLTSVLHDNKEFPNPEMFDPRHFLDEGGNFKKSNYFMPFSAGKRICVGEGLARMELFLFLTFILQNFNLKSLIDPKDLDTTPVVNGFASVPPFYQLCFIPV
CYP2C9 activ: activators of human CYP2C9 | P11712 | recombinant CYP2C9, luciferin-H conversion, luminescence; stronger effect = higher value; factor 1 = untreated enzyme, 0 = blocked | activation factor at 5 µM | 1.4% of 96,000 active;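 active means activation factor of 2 or more for CYP2C9 at a 5 µM dose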;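 further: 0 = sulfaphenazole-blocked wells and 1 = vehicle-only wells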
CYP2C19 inhib: human CYP2C19 inhibition; CYP2C19 Supersomes, luciferin-H EGE luminescence, 30 min; P33261; inhibition, % at 5 µM; 21% of 96,000 active;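 active means CYP2C19 inhibition above a set limit at 5 µM in the primary screen, cut at about 50% in these data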;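 further: plate controls were negative control wells for no effect and 2.5 mM tranylcypromine positive control for full effect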
* = called active by the depositor. Rows were chosen to be rich in hits. Some 31% of all compounds tested hit in one or more screens of this group.

SMILES | CYP2C9 inh | CYP2C19 activ | CYP2C9 activ | CYP2C19 inhib
COC(=O)c1ccccc1NC(=O)c1ccccc1OC | -19.1 | 0.9 | 1.2 | 9.9
N#Cc1cccc(NC(=O)c2nc(-c3ccccc3)n(-c3ccccc3)n2)c1 | 28.5 | 0.6 | 0.7 | 39.3
CCSc1nnc([C@@H]2CCCN2C(=O)OC(C)(C)C)o1 | 11.3 | 0.8 | 0.9 | 16.4
Cc1ccc(C)c2[nH]c(=O)c(CN(Cc3ccco3)S(=O)(=O)c3ccc4c(c3)OCCO4)cc12 | 67.4* | 0.2 | 0.3 | 75.3*
CC(C)Cc1nc2oc3c(NCC4CCCO4)ncnc3c2c2c1CCC2 (configuration not stated) | 39.7 | 0.6 | 0.6 | 37.8
CC1CCCC(C)N1C(=O)Cn1c(SCC(=O)NCc2ccc3c(c2)OCO3)nc2ccccc21 (configuration not stated) | 90.1* | 0.4 | 0.1 | 63.7*
CCS(=O)(=O)N1Cc2ccccc2CC1C(=O)OCC(=O)Nc1ccc(SC(F)F)cc1 (configuration not stated) | 93.1* | 0.2 | 0.1 | 77.8*
Cc1cc(C)c(NC(=O)CSc2nnc(Cc3cccn3C)n2-c2ccc(F)cc2)c(C)c1 | 18.1 | 1 | 0.8 | -2.8
CCCCCn1c(N2CCC(C(N)=O)CC2)nc2c1c(=O)[nH]c(=O)n2C | 32.3 | 1.1 | 0.7 | -8.5
CCNC(=O)CSc1nc2ccccc2c(=O)n1CCCOC(C)C | 61.7* | 0.2 | 0.4 | 76.4*
COc1ccc(CNC(=O)c2csc(Cc3ccccc3)n2)cc1 | 59.3* | 0.1 | 0.4 | 87.5*
Cc1ccc(C(=O)NCc2ccc3c(c2)OCO3)cc1S(=O)(=O)N1CCOCC1 | 76.0* | 0.3 | 0.2 | 66.0*
CC(C)Oc1cccc(-c2cc(C(=O)N3CCN(c4ncccn4)CC3)c3ccccc3n2)c1 | 84.1* | 0.7 | 0.2 | 29.1
Cc1ccc(S(=O)(=O)N2CCOCC2)cc1C(=O)Nc1ccc(-c2cn3ccsc3n2)cc1 | 31.6 | 0.7 | 0.7 | 33.2
C/C(=N/N1CCN(c2ccccn2)CC1)c1ccc([N+](=O)[O-])cc1 | -6.8 | 1 | 1.1 | 0.4
COc1ccc(-c2ccc(C#N)c(SCC(=O)Nc3sc4c(c3C#N)CCC4)n2)cc1OC | 98.0* | 0.6 | 0 | 41.6
Cc1cc(F)ccc1NCc1ccncc1 | 61.5* | 0.2 | 0.4 | 82.4*
COc1ccc(N(CC(=O)Nc2nc3ccc(C)cc3s2)S(=O)(=O)c2c(C)nn(C)c2C)cc1 | 48.3 | 0.6 | 0.5 | 36.8
Cc1csc(NC(=O)CSc2nnc(-c3ccc(S(=O)(=O)N4CCCC4)cc3)o2)n1 | 61.4* | 0.7 | 0.4 | 30.9
CCOc1ccccc1-c1nc(-c2ccncc2)no1 | -37.4 | 0.2 | 1.4 | 78.0*
CCN(CC)S(=O)(=O)c1ccc2oc(C(=O)N3CCOCC3)c(C)c2c1 | 7.0 | 1.1 | 0.9 | -10.8
CCOc1cc(/C=C\[N+](=O)[O-])ccc1OCC(=O)Nc1ccccc1C | 13.9 | 0.9 | 0.9 | 11.0
O=[N+]([O-])c1ccc(CSc2nnc(-c3cnccn3)o2)cc1 | 31.1 | 0.1 | 0.7 | 89.7*
O=C(NCCCCc1ccccc1)C12CN(Cc3ccccc3)CC1C(c1ccc([N+](=O)[O-])cc1)=NO2 (configuration not stated) | 57.7* | 0.2 | 0.4 | 78.5*
CCOC(=O)C1CCN(c2cc(C)nc3cc(-c4cccc(F)c4)nn23)CC1 | 16.5 | 0.7 | 0.8 | 26.3
SMILES | CYP2C9 inh | CYP2C19 activ | CYP2C9 activ | CYP2C19 inhib
Cc1ccc(NC(=O)COC(=O)C2CC2C)c(S(=O)(=O)N2CCCCC2)c1 (configuration not stated) | 51.1* | 0.3 | 0.5 | 74.2*
O=C(O)COc1ccc(=O)n(-c2ccccc2)n1 | -1.6 | 1 | 1 | 4.4
O=C(COC(=O)CC12CC3CC(CC(Br)(C3)C1)C2)NC(=O)NCc1ccco1 | 64.5* | 0.5 | 0.4 | 46.1
O=C(CSc1nnc(Cn2nnc(-c3ccccc3)n2)n1-c1ccccc1)Nc1ccccc1 | 29.0 | 0.8 | 0.7 | 21.2
CCC(=O)Nc1ccccc1C(=O)OCc1ccc(C(=O)c2ccccc2)cc1 | 61.8* | 0.6 | 0.4 | 42.5
COc1ccc(OC)c(S(N)(=O)=O)c1 | 1.5 | 0.9 | 1 | 12.8
C=CCn1c(SCC(=O)Nc2cccc(OC)c2)nnc1-c1cccnc1 | 42.2 | 0.6 | 0.6 | 37.4
Cc1cc(C)c(NC(=O)NC(=O)c2ccc(F)cc2)c(C)n1 | -39.2 | 0.9 | 1.4 | 6.4
